# PubChem BioAssay (NCI)
# Where “and” joins values, the source holds several entries; their conditions need not be identical. Identical values can stand only once. Compounds without any hit were thinned out: in the full panel of roughly 83,000, 20% have a hit.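 Step 1: grow cells in 96-well plates. Step 2: add test compound at a single concentration. Step 3: incubate 48 h. Step 4: record percent growth.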 Unmarked numbers belong to inactive results. Calls of active or inactive are those of the source. Rule for the calls: active = growth percent below 10; inactive = the rest.
# Tested on: MDA-MB-468 breast
# Assay: NCI-60 one-dose screen, 48 h (100 = growth as untreated, 0 = no growth, -100 = all killed)
# Conditions: 10 µM unless noted
row,Compound,growth
1,O=c1[nH]c2ccccc2cc1-c1nc2ccc(Cl)cc2[nH]1,60.7%
2,O=S(=O)(Nc1ccccn1)c1ccc(N=Nc2ccc(O)c3ncccc23)cc1,4.46% (active)
3,O=C1/C(=C/c2ccc([N+](=O)[O-])cc2)COc2ccc(O)c(O)c21,-90.9% (active)
4,Nc1nc2c(c3ncncc13)C(c1cccc(C(F)(F)F)c1)Cc1ncncc1-2 (stereo not given),-10.4% (active)
5,N/C(=N\C(N)=N\c1nc2ccccc2s1)c1ccc(Cl)cc1,94.6%
6,CN(CCC(=O)/C(=C\c1ccccc1)c1ccc(Cl)cc1)Cc1ccccc1,-35.2% (active)
7,Cc1ccccc1CNc1c2ccccc2nc2ccccc12,5.84% (active)
8,C=CC(=O)OCCCCCCCC,106%
9,Nc1ccn(C2O[C@H](CO)[C@@H](O)[C@@H]2O)c(=O)n1 (stereo not given in full),78.3%
10,O=C1NC(SCc2ccc(F)cc2)=N/C1=C/c1cccc(OCc2ccc(Cl)cc2)c1,62.9%
11,COc1cc(/C=C2\CCCC3=C2NC(N)=NC3c2cc(OC)c(OC)c(OC)c2)cc(OC)c1OC (stereo not given),-70.9% (active)
12,Nc1c(C(=O)Nc2cccc(Cl)c2Cl)sc2nc3c(cc12)C(=O)CCC3,71.8%
13,Fc1ccc(C2CC(c3cccc(Nc4ccncc4)c3)=NN2c2ccccc2)cc1 (stereo not given),-2.33% (active)
14,COc1ccc(-c2c(NC(=O)Nc3ccc(Cl)c(C(F)(F)F)c3)cnn2-c2ccc(S(N)(=O)=O)cc2)cc1,26.7%
15,Cn1cc(CNc2nc3ccc(OC/C(=C/F)CN)cc3o2)ccc1=O,107%
16,CCc1ccccc1-n1c(N)c(C#N)c(-c2ccc(Cl)cc2)c(C#N)c1=O,98.8%
17,CCn1cnc2c1c(=O)[nH]c(=O)n2CC1CCC(CNS(=O)(=O)c2ccc(OC3CCOCC3)c(F)c2)CC1 (stereo not given),30.5%
18,N=C(N)c1ccc(-c2ccc(-c3ccc(-c4cccs4)s3)s2)cc1,96.5%
19,CCOC(=O)c1c(C)nc(C)c(C(=O)OCC)c1-c1cccnc1,94.8%
20,CC(=O)NC(CCC(=O)c1ccccc1)C(=O)O (stereo not given),93.6%

row,Compound,growth
1,NC(=NCCCOc1ccc(Cl)cc1)Nc1ccc(C(F)(F)F)cc1,-8.47% (active)
2,CCCCOc1nc2ccc(C)cc2cc1/C=C/C(=O)/C=C/c1ccc2c(c1)OCO2,95.9%
3,Cc1cc(O)c(C2=NN(c3ccc(S(N)(=O)=O)cc3)C(c3ccccc3O)C2)cc1Cl (stereo not given),17.2%
4,CN1CCN(CC(=O)Nc2nc3c(s2)Nc2cc(Cl)c(Cl)cc2NC3=O)CC1,114%
5,O=C(CCCCCC/C=C\c1csc(Br)n1)NO,84.9%
6,CC(SC(C)C(=O)N/N=C/c1cccc(Cl)c1)C(=O)N/N=C\c1cccc(Cl)c1 (stereo not given),97.4%
7,CC/C=C\C[C@H](F)C/C=C1/C(=O)C=C[C@@H]1C/C=C\CCCC(=O)O,52.6%
8,CCN(CC)CC(=O)Nc1cccc(C(=O)OC(C)C)c1,115%
9,Nc1cc2c([nH]c[n+]2CC#CCCl)c(SCC#CCCl)n1,-57.1% (active)
10,COc1ccc(C(=O)N2NC(=O)/C(=C/c3ccccc3F)N=C2c2ccccc2)cc1,105%
11,CCN(CC)Cc1cc2[nH]c3c4ccc(Cl)cc4ncc3c2cc1OC,-12.8% (active) and -25.8% (active)
12,C#CCOc1cccc(-c2ncnc3cc(NC(=O)C=C)ccc23)c1,-8.85% (active)
13,COc1cc2c(cc1OC)C(=O)/C(=C/c1cc(C)c(O)c(C)c1)S2,11.4%
14,COc1cc(-c2n/c(=C\c3c(O)[nH]c4ccc(Cl)cc34)cc3c2=Nc2ccccc2-3)cc(OC)c1OC,30.5%
15,CN(C)c1ccc(Cc2cc(-c3ccccc3)nn(C/C(=N/O)c3ccccc3)c2=O)cc1,57.1%
16,COc1ccc2cc(C3=CC(=O)CCC3)ccc2c1,100%
17,Cn1c(=O)n(C)c2cc(CNCCNc3ccnc4cc(Cl)ccc34)ccc21,59.4%
18,C#C[C@]1(O)CC[C@H]2[C@@H]3CC=C4c5sc(-c6ccc(F)cn6)nc5CC[C@]4(C)[C@H]3CC[C@@]21C,43.4%
19,CCN1C(=O)N(CC)C2C1NN=c1s/c(=C\c3ccc(OC)cc3)c(=O)n12 (stereo not given),-0.192% (active)
20,Cc1ccc2oc(=O)cc(-c3cc(-c4cc5ccccc5oc4=O)nc(N)c3C#N)c2c1,68.7%
